Sampled rows, rich in hits. Any-hit rate of the full collection: about 11%.
USP30 block – inhibitors of human USP30 deubiquitinase; Q70CQ3; inhibition, % at 25 µM; actives 5.3% (n = 47,000); purified USP30, Ub-rhodamine cleavage fluorescence; AID 1645860
USP28 block – human USP28 deubiquitinase inhibition | AID 1645857 | purified USP28, Ub-rhodamine cleavage fluorescence, 30 min | Q96RU2 | inhibition, % at 25 µM | actives 3% (n = 47,000)
OTUD3 inh – human OTUD3 deubiquitinase inhibition | Q5T2D3 | purified OTUD3, Ub-rhodamine fluorescence, 2 h | inhibition, % at 25 µM | actives 0.7% (n = 47,000) | AID 1645858
Target sequence (Q5T2D3 whole entry, looked up): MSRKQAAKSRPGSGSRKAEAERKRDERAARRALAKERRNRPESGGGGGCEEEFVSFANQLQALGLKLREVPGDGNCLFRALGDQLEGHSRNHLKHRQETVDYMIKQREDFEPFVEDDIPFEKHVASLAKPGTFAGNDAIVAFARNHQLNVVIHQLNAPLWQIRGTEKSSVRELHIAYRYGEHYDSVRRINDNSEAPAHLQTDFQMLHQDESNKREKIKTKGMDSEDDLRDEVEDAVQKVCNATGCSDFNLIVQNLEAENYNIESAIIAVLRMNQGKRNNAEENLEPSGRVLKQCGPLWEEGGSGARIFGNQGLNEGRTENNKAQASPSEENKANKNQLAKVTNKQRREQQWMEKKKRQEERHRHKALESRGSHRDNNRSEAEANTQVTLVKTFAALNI
USP17 block – human USP17-like deubiquitinase inhibition; actives 6.5% (n = 47,000); AID 1645855; purified USP17, Ub-rhodamine cleavage fluorescence, 3 h; inhibition, % at 50 µM
A number is an active result; - = inactive; . = no result given. Cut-off read from the data, not from the text of the source: active = inhibition above about 30%; inactive = the rest.

SMILES | USP30 block | USP28 block | OTUD3 inh | USP17 block
CCc1nc(SCC(=O)c2ccc(OC)cc2)c2oc3ccccc3c2n1 | - | - | - | -
CC1CCN(Cc2nnc(-c3cn(CC(=O)NC4CCCCC4)c4ccccc34)o2)CC1 | 60 | - | - | 35
CCCCCCCc1cc(OC(=O)c2c(CCCCCCC)cc(O)cc2O[C@@H]2O[C@H](CO)[C@H](O)[C@H](O)[C@H]2O)cc(O)c1C(=O)O | 108 | 100 | 100 | 102
c1ccc(Nc2ccn3nc(C4CC4)cc3n2)cc1 | - | - | - | -
CCN(CC)S(=O)(=O)c1ccc(OC)c(Nc2nc(-c3ccccc3)nc3ccccc23)c1 | - | - | - | 39
CC(=O)N(Cc1nn(C)c2c1CN(S(=O)(=O)c1cccc(F)c1)CC2)c1ccccc1 | - | - | - | -
CC(C)Cc1nc2sc3c(SCc4ccc(Br)cc4)ncnc3c2c2c1COC(C)(C)C2 | - | - | - | -
COc1cccc(NC(=O)COc2cccc(-n3cnnn3)c2)c1 | - | - | - | -
COc1ccc2c(c1)[nH]c1c(=O)n(CCc3ccc(O)cc3)cnc12 | - | - | - | -
O=S(=O)(c1ccc2c(c1)OCCCO2)N1CCN(Cc2nc3ccccc3s2)CC1 | - | - | - | -
CC(NC(=O)CCC(=O)N1CCSc2ccccc21)c1ccccc1 (centres undefined) | - | - | - | -
Nc1nc(-c2cc([N+](=O)[O-])cs2)cs1 | - | - | - | -
O=C(c1ccco1)N1CCN(C(c2cccc(F)c2)c2sc3ncnn3c2O)CC1 (centres undefined) | - | - | - | -
COc1ccc(C(CC(=O)Nc2ccccc2OC)n2cccc2)cc1 (centres undefined) | - | - | - | -
Cc1ccc(C(=O)NCCc2nnc3ccc(SCC(=O)NCc4ccc5c(c4)OCO5)nn23)cc1 | - | - | - | -
O=C(COc1ccc2c(c1)OCO2)Nc1ccc2c(c1)CCC2 | - | - | - | -
Cc1ccc(NC(=O)c2cc3c(s2)-c2ccccc2OC3)c(Cl)c1 | 41 | - | - | -
COc1ccc(NC(=O)Cn2cnc(NC(=O)c3ccccc3)n2)cc1 | - | - | - | 46
CC1(C)Cc2ccccc2C(Nc2ccc(S(N)(=O)=O)cc2)=N1 | - | - | - | -
CC(C(=O)NCc1ccc(F)cc1)n1cccc1C(=O)c1ccccc1 (centres undefined) | - | - | 74 | -
O=C(Nc1nc(-c2ccccc2)ns1)c1ccc2ncsc2c1 | - | - | - | 41
Cc1c(CC(=O)N2CCN(c3ccc(Cl)cc3)CC2)c(=O)oc2cc(O)c(Cl)cc12 | 35.3 | - | - | -
COc1cc(C)c(NC(=O)c2cc(-c3ccccc3)c(N3CCOCC3)s2)cc1OC | - | - | - | 59
CCC1(C)Cc2c(sc3nc(SC)nc(SCC(=O)NCc4ccccc4)c23)CO1 (centres undefined) | . | . | - | -
CCOC(=O)c1ccc(NC(=O)c2ccc(S(=O)(=O)N3CCc4ccccc4C3)cc2)cc1 | 49.6 | - | - | 32.5
SMILES | USP30 block | USP28 block | OTUD3 inh | USP17 block
Cc1ccnc(N2C(=O)c3ccccc3C2Nc2ccc(Cl)cc2)c1 (centres undefined) | - | - | - | -
CC(=O)Nc1ccc(NC(=O)C(C)Nc2ccc(Oc3ccccc3)cc2)cc1 (centres undefined) | - | - | - | -
COc1ccc(CNc2nn3c(-c4cncc(OC)c4)cnc3s2)cc1 | 100.4 | 47.6 | - | -
COc1c(C)c2c(c(O)c1C/C=C(\C)C(O)CC(=O)O)C(=O)OC2 (centres undefined) | 38 | - | - | -
CCOc1cccc(CNc2nc3ccncc3n(Cc3ccccc3)c2=O)c1 | 36 | - | - | -
COC(=O)c1c(-c2c(Cl)cccc2Cl)noc1/C=C/Nc1ccc(C(=O)O)cc1 | - | 30.8 | - | -
CC(=O)N1CCc2cc(Br)cc(S(=O)(=O)Nc3cc(C)cc(C)c3)c21 | - | - | - | 46.5
CCC(C)(C)C1CCC2(CC1)N=C(N)Nc1nc3ccccc3n12 (centres undefined) | 69.3 | - | - | -
CCOC(=O)C1=C(C)Oc2ncn3nc(-c4ccccn4)nc3c2C1c1ccc(OC)c(OC)c1 (centres undefined) | - | - | - | -
O=C1/C(=C\c2cc(F)ccc2F)C(c2ccccc2)c2ccccc21 (centres undefined) | - | - | - | -
O=C(Nc1ccccc1F)c1ccc(N2CCCC2)nn1 | - | - | - | -
O=C(NCC1CC1)c1ncn2c1CN(CC1CC1)S(=O)(=O)c1ccccc1-2 | 34 | - | - | -
CCCn1c(=O)[nH]c2c(C(=O)N3CCCCC3)snc2c1=O | - | - | - | -
CC(C)Cc1nc2sc3c(SCCc4ccccc4)ncnc3c2c2c1COC(C)(C)C2 | - | - | - | -
N#Cc1ccccc1NC(=O)COC(=O)CCCc1c[nH]c2ccccc12 | - | - | - | -
O=C(Cn1cccc1-c1nnc(C2CCC2)o1)Nc1ccc(F)cc1 | - | - | - | -
O=C(NCc1cccnc1)C1CCN(S(=O)(=O)c2ccc3c(c2)CCCC3)CC1 | 34 | - | - | -
COc1cccc(C2CC(=O)Nc3c2sc(C(=O)O)c3-c2ccc(C)cc2)c1 (centres undefined) | 30 | - | - | -
Cn1c2ccccc2c2ncn(Cc3ccc(F)cc3)c(=O)c21 | 33.9 | 32.0 | - | 71.2
O=C1Nc2ccccc2C2(CCN(S(=O)(=O)c3ccc(F)cc3)CC2)O1 | - | - | - | -
COCCCn1c(C(=O)NCCc2ccccc2)cc2c(=O)n3cccc(C)c3nc21 | - | - | - | 71.3
Cc1ccc(C)c(NC(=O)CCc2nc(CSc3nc4ccccc4o3)no2)c1 | 52 | - | 39 | -
Cc1ccc(-c2ccc(C(=O)N(c3ccccn3)c3ccccn3)cc2)cc1 | - | - | - | -
COc1ccc(S(=O)(=O)N(C)Cc2cccs2)cc1OC | - | 68 | - | -
O=c1c(-c2nc(-c3ccncc3)no2)cccn1Cc1c(F)cccc1Cl | - | - | - | -
SMILES | USP30 block | USP28 block | OTUD3 inh | USP17 block
O=C(NCc1ccc(Cl)cc1)c1cc2c(s1)-c1ccccc1OC2 | 55 | - | - | 87
COc1cc(-c2ccccc2)c(O)c(O)c1-c1ccccc1 | 91 | 96 | 91 | 99
COc1ccc(Nc2nc(NCCCO)nc3c2cnn3C)cc1 | - | - | - | -
Cc1cccc(C(=O)Nc2cc3c4c(c2)CC(=O)N4CCC3)c1 | - | 37 | - | -
CC(Nc1ccc(Oc2ccccc2)cc1)C(=O)Nc1cccc(C#N)c1 (centres undefined) | . | . | - | 36.9
COc1ccc(CN2CCC(NC(=O)c3cc(F)ccc3F)C2)cn1 (centres undefined) | - | - | - | -
CC1(C)Cc2c(sc3nc(Cc4ccccc4)nc(SCC(=O)NC(c4ccccc4)c4ccccc4)c23)CO1 | - | - | - | -
Cc1ccc(S(=O)(=O)Nc2ccccc2SCCS(=O)(=O)c2ccc(Cl)cc2)cc1 | 50.6 | - | - | -

Compound activity deposited in PubChem BioAssay by Buhrlage Lab, Dana-Farber Cancer Institute and Novartis Institutes for BioMedical Research (Cambridge, Mass).
